FMDV antiviral – foot and mouth disease virus antiviral activity; FMDV antiviral cell-based qHTS; Potency, µM (top dose mostly 57.9 µM), for the others: top-dose activity change, negative = inhibition, usual class: inhibitors; 410,000 compounds, 1.2% hits; calls by dose curve; tested in HEK293T cells; also: read-out not given here; potency is read from the fitted curve at half-maximal effect; nearly all actives have a fitted effect of over 45% in size
HCV inh – HCV inhibition; Huh7.5.1 HCVcc-Cre infection, luciferase reporter, 44 h; Potency, µM (series often up to 41.8 µM), without a hit: at the top dose activity change, negative = inhibition, hits mostly inhibitors; 340,000 compounds, 3.4% hits; active = well fitted inhibition curve with a large enough effect; inconclusive = small, poorly fitted or top-dose-only effect, or another doubt; inactive = no such curve, though single readings can be large or run the other way; also: potency is read from the fitted curve at half-maximal effect
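Cells seeded at 1,000/well and cultured 4 h, then compounds added followed by HCVcc-Cre virus (~0.5 moi). After 44 h further culture, luciferase substrate was added, plates held 15 min at room temperature, and luminescence read for 15 sec.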
Vaccinia Venus – vaccinia inhibition (Venus reporter) | Potency, µM (top dose mostly 36.5 µM), without a hit: at the highest dose activity change, negative = inhibition, usual class: inhibitors | AID 720580 | 330,000 compounds, 0.46% hits | Vaccinia virus Venus reporter expression, fluorescence; calls by dose curve; tested in A549 cells; also: potency is read from the fitted curve at half-maximal effect; nearly all actives have a fitted effect of over 30% in size
HCMV antiviral – blocks human cytomegalovirus replication. HFF cells, HCMV-luciferase reporter, 72 h; stronger effect = lower value. activity change, negative = inhibition, % at 57.5 µM. 410,000 compounds, 4.5% hits. AID 1259415; in the data active = activity change below about -60%; inconclusive = no clear call, values can overlap the other calls; inactive = above about -39%
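Inhibition of viral replication was scored as loss of reporter luminescence in HFFs infected with HCMV-luciferase (MOI 1 PFU/cell) for 72 h; compounds tested at 2 doses, normalized to buffer and Salinomycin controls.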
VACV mCherry inh – vaccinia inhibition (mCherry reporter); Potency, µM (doses to about 36.5 µM), without a hit: top-dose activity change, negative = inhibition, actives largely listed as inhibitors; 310,000 compounds, 0.63% hits; Vaccinia virus mCherry reporter infection, fluorescence; calls by dose curve; tested in A549 cells; also: potency is read from the fitted curve at half-maximal effect; nearly all actives have a fitted effect of over 35% in size
Active calls of the source: *; i = inactive; ? = inconclusive; · = no result given; [ ] = another dose, or the depositor's remark. This is a sample that favours compounds with a hit; in the whole collection about 7.3% have one here. % is scaled to controls: 0 for no effect and ±100 for the full control effect.

SMILES	FMDV antiviral	HCV inh	Vaccinia Venus	HCMV antiviral	VACV mCherry inh
CC1=C(CCN2CCN(C3CCCC3)C(CCO)C2)C(C)(C)CCC1 (stereo unspecified)	-12.4%	?	-19.0%	-36.7	-27.3%
O=C(C1COc2ccccc2O1)N1CCOCC1 (stereo unspecified)	-13.7%	-3.0%	0.8%	-16.8	·
CCCN1C=CC(=C2C(=O)c3ccccc3C2=O)C=C1	1µM*	-5.8%	·	-98.5*	·
OC(COc1ccc(F)cc1)CN1CCN(CC(O)COc2ccc(F)cc2)CC1 (stereo unspecified)	1.4%	31.6µM*	-11.3%	4.6	-6.5%
CCCCN=c1scc(-c2ccc3c(c2)NC(=O)CO3)n1N=C1CCCC1	25.1µM*	7.94µM*	·	-75.6*	·
CCOc1ccc(CCNC(=O)CCn2ccc3cc(S(=O)(=O)N4CCCC4)ccc32)cc1	-28.9%	12.6µM*	·	-7.5	·
Cc1ccc(C)n1C1C(=O)N(Cc2ccc(C(C)C)cc2)c2c(F)cccc21 (stereo unspecified)	·	·	·	-18.9	·
CCCC1=Nc2cc(C(=O)N3CCCC3)ccc2Sc2ccc(C)cc21	-7.3%	-21.5%	?	-5.5	?
Cc1ccc(CNC(=O)c2nnc(Cc3cccc(F)c3)o2)cc1	-1.7%	·	-8.2%	-12.2	-14.6%
Cc1cccc(C(=O)Nc2nc(-c3nnn(-c4cc(C)ccc4C)c3C)ns2)c1	?	·	-25.1%[7.34 µM]	-62.3*	-23.4%[7.34 µM]
N#C/C(=C\c1ccc(OCc2ccc(Cl)cc2Cl)cc1)c1nc2ccccc2[nH]1	-27.1%	·	-12.7%	20.3	-6.7%
O=C(O)/C=C\C(=O)Nc1ccccc1C#Cc1ccc(Br)cc1	13.5%	4.47µM*	·	16.5	·
CCN1C=CC(=C2C(=O)c3ccccc3C2=O)C=C1	4.47µM*	-6.6%	·	-89.3*	·
CC/C(=N/N=C(/CC)c1ccc(O)cc1)c1ccc(O)cc1	19.6%	?	·	-99.3*	·
CCN(CC)c1ncnc2scc(C3COc4ccccc4O3)c12 (stereo unspecified)	?	11.2µM*	-16.2%	?	i
C/C(=N\NC(=S)Nc1ccccc1C)c1cc2ccccc2o1	-18.0%	?	-21.0%	?	?
Cc1ccc(-n2nc(C)c3c(C(=O)NCc4ccccc4)cc(C4CC4)nc32)cc1	0.0%	·	-15.0%	11.5	-10.9%
Cc1cccc(NCC(=O)N/N=C/c2cccc(Br)c2)c1	-2.5%	-10.4%	·	?	·
O=C(NC1CCN(Cc2ccccc2)CC1)c1cccc(NS(=O)(=O)c2ccc(Br)cc2)c1	?	11.2µM*	·	?	·
COc1ccc(OC)c(CNc2ncnc3onc(-c4ccc(Cl)cc4)c23)c1	?	·	-24.5%	?	-27.7%
CO[C@H]1[C@H](NC(=O)c2cccs2)c2ccccc2C12CCN(Cc1cccn1-c1ccccn1)CC2	-15.2%	·	-4.2%	·	-15.2%
COc1cc(OC)cc(-c2sc3ccc(OC)cc3c2C#CC2(N)CCCCC2)c1	-29.3%	-23.9%	?	-4.6	?
CC(C)(C)c1ccc2c(c1)OC(C(=O)N/N=C\c1ccc[nH]1)CO2 (stereo unspecified)	?	1µM*	·	-39.3	·
CC1=C(C(=O)Nc2ccccc2)C(c2ccncc2)n2nc(SCc3ccccc3)nc2N1 (stereo unspecified)	-9.5%	·	9.1%	4.0	1.8%
Cc1cn2c(=O)cc(COC(=O)C(C)Oc3ccccc3)nc2s1 (stereo unspecified)	-3.0%	·	-0.3%	12.1	-5.2%
SMILES	FMDV antiviral	HCV inh	Vaccinia Venus	HCMV antiviral	VACV mCherry inh
O=C(NCCC(F)(F)F)C1=CN2CCN(Cc3cccc(Cl)c3)C(=O)N=C2O1	·	·	·	-1.4	·
Cc1ccc(/C=C/C(=O)NC(=S)Nc2ccccc2C(=O)NC2CCCCC2)cc1	·	-20.2%	0.3%	-36.1	-1.8%
CC(C)NC(=O)N1CCN(S(=O)(=O)c2ccc3c(ccn3C)c2)CC1	-6.7%	·	4.9%	2.1	4.1%
O=S(=O)(/C=C/C=C/S(=O)(=O)c1ccccc1)c1ccccc1	7.94µM*	8.91µM*	14.1µM*	-78.1*	?
COc1ccc(OC)c(C(=O)/C=C/c2ccccc2C(F)(F)F)c1	20µM*	10µM*	·	-104.0*	·
C#CCn1c(S(=O)(=O)Cc2ccc(C)cc2)nc(-c2ccccc2)c1-c1ccccc1	-11.6%	?	-2.3%	-94.6*	-26.0%
CCCCn1c(O)c(/C(CC)=N/N2CCCCC2c2cccnc2)c(=O)[nH]c1=S (stereo unspecified)	0.0%	-28.4%	-9.4%	-62.7*	-15.3%
CN(C)c1ccc(C=C2C(=O)NC(=S)NC2=O)cc1	28.2µM*	?	-8.6%	22.3	-17.8%
COc1cc(OC)cc(C(=O)NCCOc2ccccc2)c1	32.3%	-21.5%	14.7%	65.0	·
CCCCN(CCCC)S(=O)(=O)c1ccc(C(=O)Nc2nnc(COC)o2)cc1	-21.8%	?	?	·	?
Cn1c(N2CCN(S(=O)(=O)c3ccc(Cl)cc3)CC2)nc2ccccc21	?	-27.3%	-5.8%	-60.7*	-3.0%
COc1ccccc1NC(=O)C1CCN(C(=O)c2sc3nc[nH]c(=O)c3c2C)CC1	-11.7%	·	-8.7%	29.6	-13.8%
CCN(CC)P(=O)(Nc1ccccc1Br)c1ccc(N(C)C)cc1NC(=O)c1ccco1 (stereo unspecified)	?	?	-1.7%	-60.5*	-11.5%
Cc1cccc(N2CCN(S(=O)(=O)c3ccc4c(c3)C(C(C)C)C(=O)N4)CC2)c1C (stereo unspecified)	0.0%	·	-21.9%	?	?
CC(=O)NC(c1ccc2ccccc2c1)c1ccc2cccnc2c1O (stereo unspecified)	-12.5%	2.51µM*	?	-98.2*	?
COc1ccc(-n2c3c(cc(C(=O)N4CCCCC4)c2=O)C(=O)CC(C)(C)C3)cc1	11.7%	8.3%	14.1µM*	-4.8	?
CCCCn1c(SCC(=O)c2ccccc2)nc2sc3c(c2c1=O)CCCC3	-19.0%	·	8.8%	13.5	-2.0%
CC(C)(C)c1ccc(C(=O)Nc2cccc([N+](=O)[O-])c2)cc1	-38.2%	?	?	14.4	?
CCN(CC)c1ccc(-c2nc3cnccn3c2NC2CCCC2)cc1	9.7%	31.6µM*	·	13.8	·
COc1cccc(OC)c1C(=O)NCCSC1CCCCC1	-16.8%	16.6%	·	-35.7	·
COc1ccc(C(=O)C(C)[n+]2ccc(C)c3ccccc32)cc1[N+](=O)[O-] (stereo unspecified)	-20.4%	-20.9%	·	-86.4*	·
Cn1c(SCC(=O)N2CCN(S(=O)(=O)c3ccc(Cl)cc3)CC2)nc2ccccc21	?	-7.9%	·	66.4	·
COC(C(=O)C(O)C(C)O)C1Cc2cc3cc(OC4CC(OC5CC(O)C(O)C(C)O5)C(O)C(C)O4)c(C)c(O)c3c(O)c2C(=O)C1OC1CC(OC2CC(OC3CC(O)C(OC)C(C)O3)C(O)C(C)O2)C(O)C(C)O1 (stereo unspecified)	3.4%	1µM*	?	-98.1*	?
O=C(Nc1ccc(NC(=O)c2cccs2)cc1)c1cccs1	34.5%	9.1%	0.7%	11.1	-5.4%
Cc1cc(C)n(-c2ccc(C(=O)Nc3ccc(S(=O)(=O)N(C)C)cc3)cc2)n1	?	?	-22.2%	-97.2*	-4.4%
